In PMC11006913 one finds binding signal data, which are given here for 10 sequences.

Where a chain is given by its changes, count along the chain named.

What all share (experiment): PBM; 200 nM protein, PBS
What all share (settings): dsDNA, one strand shown

The target in test [1] is T1, PAX4 (Homo sapiens, UniProt O43316 9-242, R200K).
T1 sequence: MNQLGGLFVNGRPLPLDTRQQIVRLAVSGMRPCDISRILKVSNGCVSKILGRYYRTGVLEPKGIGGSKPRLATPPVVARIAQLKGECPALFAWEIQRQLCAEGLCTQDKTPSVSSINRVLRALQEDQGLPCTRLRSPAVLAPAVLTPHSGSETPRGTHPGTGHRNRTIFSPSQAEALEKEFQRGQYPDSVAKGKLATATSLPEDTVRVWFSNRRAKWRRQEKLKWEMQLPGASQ

Test [2] concerns the target T2, PAX4 (Homo sapiens, UniProt O43316 9-242).
T2 sequence: T1 sequence with K192R

The target in test [3] is T3, PAX4 (Homo sapiens, UniProt O43316 9-242, R200Q).
T3 sequence: T1 sequence with K192Q

The target in test [4] is T4, PAX4 (Homo sapiens, UniProt O43316 9-242, F177V).
T4 sequence: T1 sequence with F169V, K192R

Test [5] has as its target T5, PAX4 (Homo sapiens, UniProt O43316 9-242, F177Y).
T5 sequence: T1 sequence with F169Y, K192R

The target of test [6] is T6, PAX4 (Homo sapiens, UniProt O43316 9-242, R227W).
T6 sequence: T1 sequence with K192R, R219W

In another test the target is CRX (Homo sapiens, UniProt O43186 26-111, R41L).
Sequence of CRX (O43186 26-111 R41L): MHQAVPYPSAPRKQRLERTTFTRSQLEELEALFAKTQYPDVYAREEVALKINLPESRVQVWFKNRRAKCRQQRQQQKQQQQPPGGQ
The target in test [7] is PRRX1 (Homo sapiens, UniProt P54821 80-166, F113S).
Sequence of PRRX1 (Homo sapiens, UniProt P54821 80-166, F113S) (P54821 80-166 F113S): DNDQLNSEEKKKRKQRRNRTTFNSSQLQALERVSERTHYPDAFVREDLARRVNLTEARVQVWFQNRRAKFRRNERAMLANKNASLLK
The next test concerns the target T7, NKX2-6 (Homo sapiens, UniProt A6NCS4 118-204, R150C).
T7 sequence: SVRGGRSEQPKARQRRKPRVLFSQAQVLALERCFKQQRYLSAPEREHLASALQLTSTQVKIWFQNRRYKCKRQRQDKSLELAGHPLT

In test [8] the target is PRRX1 (Homo sapiens, UniProt P54821 80-166).
Sequence of PRRX1 (Homo sapiens, UniProt P54821 80-166) (P54821 80-166): as the sequence (P54821 80-166 F113S) above, with S34F counted along it

Regarding CGTATTAG, the binding signal with PAX4 [1] was 11.8 upbm affinity estimate (log intensity, higher = more binding, comparable within an allelic series); with PAX4 [2] it was 12.3 upbm affinity estimate (log intensity, higher = more binding, comparable within an allelic series); in the test with PAX4 [3], 11.4 upbm affinity estimate (log intensity, higher = more binding, comparable within an allelic series); with PAX4 [4] it was 10.6 upbm affinity estimate (log intensity, higher = more binding, comparable within an allelic series); with PAX4 [5] it was 11.1 upbm affinity estimate (log intensity, higher = more binding, comparable within an allelic series); in the test with PAX4 [6], 11.1 upbm affinity estimate (log intensity, higher = more binding, comparable within an allelic series). Besides, the binding signal with CRX was 10.6 upbm affinity estimate (log intensity, higher = more binding, comparable within an allelic series).

In the case of CTCGCCTC, the binding signal in the test with PAX4 [1] is 9.23 upbm affinity estimate (log intensity, higher = more binding, comparable within an allelic series); with PAX4 [2], 9.21 upbm affinity estimate (log intensity, higher = more binding, comparable within an allelic series); in the test with PAX4 [3] it was 9.24 upbm affinity estimate (log intensity, higher = more binding, comparable within an allelic series); with PAX4 [4], 9.31 upbm affinity estimate (log intensity, higher = more binding, comparable within an allelic series); with PAX4 [5], 9.3 upbm affinity estimate (log intensity, higher = more binding, comparable within an allelic series); in the test with PAX4 [6], 9.28 upbm affinity estimate (log intensity, higher = more binding, comparable within an allelic series).

Take CGCCTGCA: the binding signal in the test with PAX4 [1] is 9.25 upbm affinity estimate (log intensity, higher = more binding, comparable within an allelic series); with PAX4 [2], 9.25 upbm affinity estimate (log intensity, higher = more binding, comparable within an allelic series); with PAX4 [3], 9.33 upbm affinity estimate (log intensity, higher = more binding, comparable within an allelic series); with PAX4 [4], 9.34 upbm affinity estimate (log intensity, higher = more binding, comparable within an allelic series); with PAX4 [5], 9.3 upbm affinity estimate (log intensity, higher = more binding, comparable within an allelic series); in the test with PAX4 [6], 9.34 upbm affinity estimate (log intensity, higher = more binding, comparable within an allelic series).

Turning to AGCGCCGC, the binding signal with PAX4 [1] is 9.3 upbm affinity estimate (log intensity, higher = more binding, comparable within an allelic series); in the test with PAX4 [2], 9.34 upbm affinity estimate (log intensity, higher = more binding, comparable within an allelic series); with PAX4 [3] it was 9.35 upbm affinity estimate (log intensity, higher = more binding, comparable within an allelic series); with PAX4 [4], 9.22 upbm affinity estimate (log intensity, higher = more binding, comparable within an allelic series); with PAX4 [5], 9.31 upbm affinity estimate (log intensity, higher = more binding, comparable within an allelic series); in the test with PAX4 [6], 9.31 upbm affinity estimate (log intensity, higher = more binding, comparable within an allelic series).

For the sequence CGTTGGCC, the binding signal in the test with PAX4 [1] is 9.3 upbm affinity estimate (log intensity, higher = more binding, comparable within an allelic series); in the test with PAX4 [2], 9.3 upbm affinity estimate (log intensity, higher = more binding, comparable within an allelic series); with PAX4 [3], 9.53 upbm affinity estimate (log intensity, higher = more binding, comparable within an allelic series); with PAX4 [4], 9.43 upbm affinity estimate (log intensity, higher = more binding, comparable within an allelic series); with PAX4 [5] it was 9.4 upbm affinity estimate (log intensity, higher = more binding, comparable within an allelic series); with PAX4 [6] it was 9.45 upbm affinity estimate (log intensity, higher = more binding, comparable within an allelic series).

AATGCGAT: the binding signal with PAX4 [1] was 10.8 upbm affinity estimate (log intensity, higher = more binding, comparable within an allelic series); with PAX4 [2] it was 11 upbm affinity estimate (log intensity, higher = more binding, comparable within an allelic series); with PAX4 [4] it was 10.2 upbm affinity estimate (log intensity, higher = more binding, comparable within an allelic series).

In the case of GAATTAAC, the binding signal in the test with PAX4 [1] is 11.6 upbm affinity estimate (log intensity, higher = more binding, comparable within an allelic series); in the test with PAX4 [2] it was 12.2 upbm affinity estimate (log intensity, higher = more binding, comparable within an allelic series); with PAX4 [3] it was 11.9 upbm affinity estimate (log intensity, higher = more binding, comparable within an allelic series); with PAX4 [4] it was 10.4 upbm affinity estimate (log intensity, higher = more binding, comparable within an allelic series); with PAX4 [5] it was 11 upbm affinity estimate (log intensity, higher = more binding, comparable within an allelic series); with PAX4 [6] it was 10.8 upbm affinity estimate (log intensity, higher = more binding, comparable within an allelic series).

For ACGTATTA, the binding signal was 11.7 upbm affinity estimate (log intensity, higher = more binding, comparable within an allelic series) in the test with PAX4 [1]; 11 upbm affinity estimate (log intensity, higher = more binding, comparable within an allelic series) with PAX4 [5]; 11.1 upbm affinity estimate (log intensity, higher = more binding, comparable within an allelic series) with PAX4 [6].

TATTTTAA: the binding signal is 11 upbm affinity estimate (log intensity, higher = more binding, comparable within an allelic series) with PAX4 [1]; 11.2 upbm affinity estimate (log intensity, higher = more binding, comparable within an allelic series) in the test with PAX4 [2]; 11 upbm affinity estimate (log intensity, higher = more binding, comparable within an allelic series) with PAX4 [3]; 10.6 upbm affinity estimate (log intensity, higher = more binding, comparable within an allelic series) with PAX4 [5]; 10.6 upbm affinity estimate (log intensity, higher = more binding, comparable within an allelic series) with PAX4 [6].

On to GTCCCCCA, for which the binding signal with PRRX1 [7] is 9.39 upbm affinity estimate (log intensity, higher = more binding, comparable within an allelic series); in the test with NKX2-6, 9.42 upbm affinity estimate (log intensity, higher = more binding, comparable within an allelic series); with PRRX1 [8] it was 9.22 upbm affinity estimate (log intensity, higher = more binding, comparable within an allelic series).
